The inhibition is the change of the read-out against control, counted positive when it falls.

The whole screen tested about 330,000 compounds, of which about 5,800 (1.8%) were called active. Cut-off read from the data, not from the text of the source: active = inhibition mostly above about 38% (no sharp cut-off); inactive = mostly below about 40%. Shown is part of a subset that was picked to be rich in actives.

The target of the experiment is Orexin/Hypocretin receptor type 1 (Homo sapiens) (UniProt O43613). Put plainly: blocks the human orexin 1 receptor (AID 485270).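 Note: 0% = agonist challenge alone and 100% = reference antagonist.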 Particulars: OX1R-expressing cells, FRET antagonist read-out; at 6.6 µM; hits give high values.
Orexin/Hypocretin receptor type 1 (Homo sapiens), sequence (O43613 whole entry, looked up): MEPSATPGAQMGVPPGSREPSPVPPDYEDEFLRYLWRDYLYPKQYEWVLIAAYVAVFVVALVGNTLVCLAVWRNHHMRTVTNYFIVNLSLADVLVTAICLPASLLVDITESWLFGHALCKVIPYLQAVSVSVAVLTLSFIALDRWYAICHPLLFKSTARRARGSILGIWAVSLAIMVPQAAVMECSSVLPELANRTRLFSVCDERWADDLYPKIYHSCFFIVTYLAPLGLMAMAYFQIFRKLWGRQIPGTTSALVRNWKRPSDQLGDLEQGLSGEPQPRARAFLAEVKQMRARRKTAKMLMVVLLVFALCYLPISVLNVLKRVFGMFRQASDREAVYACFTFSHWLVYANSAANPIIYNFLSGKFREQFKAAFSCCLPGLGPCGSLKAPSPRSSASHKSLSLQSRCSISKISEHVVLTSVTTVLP
With `COc1ccc(-c2csc(-c3cccs3)n2)cc1OC`, the inhibition was 11.9% (inactive).

Turning to `CC(C)(C)OC(=O)C[C@@H]1C/C=C\C[C@@H](CC(=O)N[C@H](CO)Cc2ccccc2)C(=O)NC[C@@H](c2ccccc2)OC1=O`, the inhibition is 8.95% (inactive).

Take `O=C(Nc1cccc(S(=O)(=O)N2CCCCC2)c1)c1cncc(Br)c1`: the inhibition is -0.59% (inactive).

For the compound `S=c1[nH]nc(-c2cc(-c3ccccc3)n[nH]2)n1/N=C/c1c2ccccc2cc2ccccc12`, the inhibition was 117% (active).

As for `CC1CCCCN1CCCNC(=O)Cn1ncc2c([nH]c3ccccc32)c1=O` (stereo not drawn), the inhibition was 4.31% (inactive).

`Fc1ccc(Nc2nnns2)cc1`: the inhibition is 11.1% (inactive).

For `CC(NC(=O)c1ccccc1SCC(=O)N1CCCC1)c1ccccc1` (stereo not drawn), the inhibition is 6.4% (inactive).

Turning to `CCN(CC)C(=O)[C@H]1CC(CC(=O)NCc2ccco2)C(=O)N2CCc3c([nH]c4ccccc34)[C@]12C` (stereo partly drawn), the inhibition was 6.65% (inactive).

On to `CC(=O)N1c2ccc(S(=O)(=O)N3CCCC(C(=O)Nc4cccc(Cl)c4)C3)cc2CC1C` (stereo not drawn), for which the inhibition is 2.16% (inactive).

With `COc1cccc(CNC(=O)COC(=O)CN2C(=O)NC3(CCCCC3C)C2=O)c1` (stereo not drawn), the inhibition is 4.53% (inactive).

Take `COc1ccc(NC(=O)C2COc3ccccc3O2)cc1` (stereo not drawn): the inhibition is 3.74% (inactive).

Turning to `Cc1ccc(S(=O)(=O)NCC(C)NS(C)(=O)=O)cc1` (stereo not drawn), the inhibition is 4.32% (inactive).

In the case of `C[C@H](CO)N1C[C@H](C)[C@@H](CN(C)S(=O)(=O)c2ccc(F)cc2)Oc2ccc(NC(=O)CCC(F)(F)F)cc2C1=O`, the inhibition is 9.27% (inactive).

Take `O=C(N/N=C/c1ccc([N+](=O)[O-])cc1)C(=O)N1CCCC1`: the inhibition is 45.8% (active).

As for `CC(=O)c1cccc(OCC(=O)OCC(=O)Nc2cc(S(=O)(=O)N3CCCCC3)ccc2C)c1`, the inhibition was 9.5% (inactive).

As for `COc1ccc(N2CCN(C(CNS(=O)(=O)c3ccc(C)cc3)c3ccccc3)CC2)cc1` (stereo not drawn), the inhibition is 6.01% (inactive).

In the case of `CC(C)(C)OC(=O)C[C@@H]1C/C=C\C[C@@H](CC(=O)N[C@@H](CO)Cc2ccccc2)C(=O)N2CCC[C@H]2COC1=O`, the inhibition was 16.2% (inactive).

In the case of `Cc1sc(NC(=O)c2ccc3ncsc3c2)c(C(N)=O)c1C`, the inhibition is 43.8% (active).

With `O=C(NNS(=O)(=O)c1c(F)cc(F)c(Cl)c1F)C12CC3CC(CC(C3)C1)C2`, the inhibition is 6.19% (inactive).

As to `Cc1ccc(S(=O)(=O)Nc2ccc(F)c(S(=O)(=O)N3CCOCC3)c2)cc1`, the inhibition was 21.7% (inactive).

As to `COc1ccc(-n2c(SCC(=O)Nc3ccc4c(c3)OCO4)nnc2C(C)N2CCCCC2)cc1` (stereo not drawn), the inhibition is 7.85% (inactive).

On to `COc1ccc(CCC(=O)N2CCN(S(=O)(=O)c3ccc(OC)cc3)CC2)cc1`, for which the inhibition is 3.59% (inactive).

With `CCOC(=O)C/C(C)=N\Nc1ccc([N+](=O)[O-])cc1[N+](=O)[O-]`, the inhibition is 55.3% (active).

Consider `Cc1ccnc(SCC(=O)Nc2cccc(S(=O)(=O)N3CCOCC3)c2)n1`, for which the inhibition was 5.6% (inactive).

For the compound `Oc1ccc(N=Cc2c(O)ccc3ccccc23)cc1`, the inhibition was 54.4% (active).

`O=C(NCCNc1ccccc1[N+](=O)[O-])c1ccccc1F`: the inhibition is 9.6% (inactive).

With `COCc1ccc(C(=O)NC2CC(C)(C)Cc3c2cnn3-c2ccc(C)cc2)o1` (stereo not drawn), the inhibition is 34.1% (inactive).

In the case of `Cc1c(NC(=O)Nc2ccccc2Cl)sc(=S)n1C`, the inhibition is 12.2% (inactive).

For `CC(=O)NC(=S)Nc1ccc(NC(=S)NC(=O)c2ccc([N+](=O)[O-])cc2)cc1`, the inhibition was 8.98% (inactive).

As for `COc1cc(C(=O)OCc2cc(=O)n3ccsc3n2)ccc1OC(C)C`, the inhibition is 8.65% (inactive).

Regarding `O=C1CC2(CCCC2)C(=O)N1CN1CCN(S(=O)(=O)c2ccc(F)cc2F)CC1`, the inhibition is 6.49% (inactive).

`COc1ccc2[nH]c(=O)c(CNc3ccc(C)c(C)c3)cc2c1`: the inhibition was 108% (active).

Take `O=C(COC(=O)c1ccc(F)c(S(=O)(=O)N2CCOCC2)c1)NCc1ccc2c(c1)OCO2`: the inhibition is 7.1% (inactive).

Take `c1ccc2c(CSCc3nc4ccccc4[nH]3)cccc2c1`: the inhibition was 90.8% (active).

On to `Cc1ccc(S(=O)(=O)N2[C@@H](c3cccc4ccccc34)C(C(=O)O)=C[C@H]2C(C)(C)C)cc1`, for which the inhibition was 46.2% (active).

Turning to `O=C1N[C@@H](c2ccccc2)COC(=O)[C@H](Cc2ccc(F)cc2)C/C=C\C[C@@H]1CC(=O)N(CCO)Cc1ccccc1`, the inhibition was 13.5% (inactive).

Turning to `CN(C)CCNC(=O)c1[nH]nc2c1CCc1ccccc1-2`, the inhibition was 3.78% (inactive).

`Cc1ccsc1C(=O)N/N=C/c1ccc([N+](=O)[O-])cc1`: the inhibition is 53.6% (inactive).

As for `O=C(Nc1ccc2sc3ccccc3c(=O)c2c1)c1ccccc1Cl`, the inhibition is 86.1% (active).

Consider `CCN(c1ccccc1)S(=O)(=O)c1ccc(C(=O)Nc2ccccc2OC)cc1`, for which the inhibition is 14% (inactive).

Regarding `COc1ccc(S(=O)(=O)NC(C)c2ccccc2)cc1C(=O)N1CCCCC1` (stereo not drawn), the inhibition was 78.9% (active).

Consider `COc1cccc(NC(=O)CN(C)C(=O)Cc2ccc(Cl)cc2Cl)c1`, for which the inhibition was 17.8% (inactive).

Regarding `CN1CCN(/N=C/c2ccc(C#N)cc2)CC1`, the inhibition is 37.9% (inactive).

`CN1CN(C)c2ccc([N+](=O)[O-])c3cccc1c23`: the inhibition is 44.5% (active).

As to `Cc1ccc(S(=O)(=O)NC[C@H]2O[C@@H](n3cnc4c(N)ncnc43)[C@H](O)[C@@H]2O)s1`, the inhibition was -6.3% (inactive).

On to `O=C(O)c1ccc(NS(=O)(=O)c2cccc3nsnc23)cc1`, for which the inhibition is 27.3% (inactive).

Take `Cc1onc(-c2ccccc2Cl)c1C(=O)OCC(=O)c1ccccc1`: the inhibition is 21.4% (inactive).

As to `CCN(C(=O)CSc1nnnn1-c1ccc(OC)cc1)C1CCS(=O)(=O)C1` (stereo not drawn), the inhibition was 8.67% (inactive).

On to `Cc1nc(N2CCOCC2)nc2c1CCCC2`, for which the inhibition was 5.29% (inactive).

In the case of `CC(=O)N1Cc2ccccc2CC1C(=O)O` (stereo not drawn), the inhibition is 2.65% (inactive).

With `COc1ccc2sc(-c3ccc(N(C)C)cc3)c(C#CCO)c2c1`, the inhibition is 50.3% (active).

As to `O=C(NCc1ccccc1)c1onc(CSc2nc3ccccc3[nH]2)c1C(=O)NCc1ccccc1`, the inhibition is 71.2% (active).

Turning to `COc1ccc(-n2c(C)cc(C(=O)CSc3nnc(-c4cccs4)o3)c2C)cc1`, the inhibition was 39.4% (active).

In the case of `CC(=O)Nc1ccc(S(=O)(=O)Nc2ccc(N3CCCCC3)cc2)cc1`, the inhibition was 16.6% (inactive).

As for `CCOC(=O)C(C)Oc1cccc2c(=O)n(CC(=O)NCCc3ccc(OC)c(OC)c3)ccc12` (stereo not drawn), the inhibition is 37% (active).

For `COc1ccccc1CCNC(=O)C(=O)NCCC1CCCCN1S(=O)(=O)c1cccs1` (stereo not drawn), the inhibition was 57.5% (active).

As to `Cc1[nH]n(C)c(=O)c1N=Nc1ccc(S(C)(=O)=O)cc1`, the inhibition was 75.9% (active).

With `COc1ccc(C(=O)NCc2ccccc2C)cc1S(=O)(=O)NC1CCCC1`, the inhibition is 8.7% (inactive).

For the compound `O=C(CN1C(=O)c2ccc([N+](=O)[O-])cc2C1=O)Nc1nnc(C2CC2)s1`, the inhibition was 21.3% (inactive).

`Cc1cccc(OP(=O)(Nc2c(C)n(C)n(-c3ccccc3)c2=O)Oc2cccc(C)c2)c1`: the inhibition is 61.5% (active).

For `Cc1cc(NC(=O)c2cccc(N3C(=O)CCC3=O)c2)no1`, the inhibition was 11.9% (inactive).

As for `O=C(NCC1CCCO1)c1cc(-c2ccccc2)nc2ccccc12` (stereo not drawn), the inhibition is -0.29% (inactive).

As for `O=C(NCC#CCSc1nnc(-c2cccc3ccccc23)o1)c1cccs1`, the inhibition is 8.58% (inactive).

Regarding `COc1ccc(Br)cc1CN(C)CC(=O)Nc1cc(Cl)cc(Cl)c1`, the inhibition is 22.9% (inactive).

In the case of `O=c1[nH]c(=O)c2nc3ccccc3nc2[nH]1`, the inhibition was 53.3% (active).

For `Cc1ccc(OCC(=O)Nc2ccccc2C(=O)NC2CC2)cc1`, the inhibition is 7.7% (inactive).

Turning to `O=C(Nc1ccccc1)N1CCN(C(=O)Nc2ccccc2)CC1`, the inhibition was 7.94% (inactive).

Regarding `C=CCSc1nnc(NC(=O)c2ccc(NC(C)=O)cc2)s1`, the inhibition is 5.19% (inactive).

On to `Cc1ccc(CCNC(=O)c2ccc3nc4ccccc4c(=O)n3c2)cc1`, for which the inhibition is -3.55% (inactive).

Take `Cc1ccc(S(=O)(=O)N2C[C@@H]3CCCC[C@@H]3[C@@H](C)[C@H]2c2cn(Cc3ccccc3)c3ccc(F)cc23)cc1`: the inhibition was 3.67% (inactive).

For the compound `O=C1c2ccccc2[C@@H]2C[C@@H](O)[C@H](Nc3ccccc3Cl)CCN12`, the inhibition was 7.11% (inactive).

Consider `COc1ccc(C(CNC(=O)c2ccc(S(=O)(=O)Nc3ccccc3C)cc2)N2CCOCC2)cc1` (stereo not drawn), for which the inhibition is 8.1% (inactive).

As to `O=C1CSc2ccc(C(=O)NCc3ccccn3)cc2N1`, the inhibition is 3.47% (inactive).

Consider `CC(C)CC[n+]1ccn(C2=C([O-])c3ccccc3C(=O)/C2=N\S(=O)(=O)c2ccccc2)c1`, for which the inhibition is 79.9% (active).

With `CCn1c(O)c2ccc(C(=O)N=NC(=O)c3cccnc3)cc2c1O`, the inhibition was 52.5% (active).

On to `CCn1ccnc1CN(C)C(=O)c1cc(COc2ccc(Cl)cc2OC)on1`, for which the inhibition was 16.5% (inactive).

Turning to `O=C(COC(=O)CN1C(=O)C2CCCCC2C1=O)Nc1ccc(F)c(F)c1F` (stereo not drawn), the inhibition was 0.98% (inactive).

As to `CN(C(=O)c1cccc(NC(=O)Cc2cccc([N+](=O)[O-])c2)c1)C1CCCCC1`, the inhibition was 10.1% (inactive).

In the case of `O=C(CCS(=O)(=O)c1cccc2nonc12)NCCc1ccccc1Cl`, the inhibition is 40.5% (inactive).

Take `CC(NC(=O)c1ccccc1F)c1cccc2ccccc12` (stereo not drawn): the inhibition is 29.1% (inactive).

As for `Cc1ccc(S(=O)(=O)N2CCN(C(=O)Cn3c(=O)cnc4ccccc43)CC2)c(C)c1`, the inhibition is 16.2% (inactive).

`O=C(c1cnccn1)N1CCN(S(=O)(=O)c2cccc(Cl)c2)CC1`: the inhibition is 4.72% (inactive).

As for `CCCCNC(=O)C(C)N(CCN(C)C)C(=O)CCCN1C(=O)NC(c2ccc(Cl)cc2)C(C(=O)OCc2ccccc2)=C1C` (stereo not drawn), the inhibition was 13.9% (inactive).

Consider `C=CC[C@H](CC(=O)NCCO)C(=O)N[C@@H](COC(=O)[C@@H](CC=C)Cc1ccc(F)cc1)Cc1c[nH]c2ccccc12`, for which the inhibition was 5.23% (inactive).

Take `COc1ccc(-c2cc(C(=O)N(C)Cc3ccc(OC)c(OC)c3OC)c3ccccc3n2)cc1OC`: the inhibition was 39.4% (inactive).

As to `O=C(C[C@@H]1C/C=C\CCC(=O)OC[C@@H]2CCCN2C1=O)NCCO`, the inhibition is 4.18% (inactive).

`Cc1ccc(NC(=O)c2sccc2C)cc1[N+](=O)[O-]`: the inhibition was 14.5% (inactive).

Consider `O=C1C(=O)N(CCN2CCOCC2)C(c2cccc(Cl)c2)/C1=C(/O)c1ccc2c(c1)OCO2` (stereo not drawn), for which the inhibition is 13.6% (inactive).

For the origin of these results see PubChem BioAssay AID485270 (The Scripps Research Institute Molecular Screening Center, 2010).
